PubChem BioAssay (NCI)
About 83,000 compounds went through this panel and 20% of them were active in at least one assay; those are over-represented in the sample as a whole.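 Percent growth is the endpoint: 0 to 100 indicates growth inhibition (40 means 60% inhibition), 0 means no net growth, and negative values indicate cell death.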 Values without a mark were called inactive. Activity calls are given as the source filed them. How the source made its calls: active means growth percent below 10; inactive means the rest.

Key:
Experiment in all cases: NCI-60 one-dose screen, 48 h (100 = growth as untreated, 0 = no growth, -100 = all killed)
[1] = system: NCI-H23 lung; details: 10 µM unless noted
[2] = system: NCI-H226 lung; details: 10 µM unless noted
[3] = system: NCI-H322M lung; details: 10 µM unless noted
[4] = system: NCI-H460 lung; details: 10 µM unless noted
[5] = system: HOP-92 NSCLC; details: 10 µM
[6] = system: NCI-H522 lung; details: 10 µM
[7] = system: A549/ATCC NSCLC; details: 10 µM unless noted
[8] = system: 786-0 renal; details: 10 µM unless noted
[9] = system: COLO 205 colon; details: 10 µM unless noted

In the case of `NNC(=S)N1N=C(c2cc3ccccc3o2)CC1c1c[nH]c2ccccc12` (stereo not given), the growth [1] is reported as 56.4%, the growth [2] is reported as 69.7% and the growth [3] is reported as 39.6%. For the same molecule, the growth [4] was 24.7%, the growth [5] was 50.1% and the growth [6] was 42.6%. For the same molecule, the growth [7] was 48.4%, the growth [8] was 22% and the growth [9] was 52.2%.

With `CCCCCCCCc1ccc(CCC(N)(CO)CO)cc1` the growth [1] was 68.9%, the growth [2] was 94.3% and the growth [3] was 3.56% (active). The growth [4] was 0.54% (active), the growth [5] was -5.83% (active) and the growth [6] was -51.7% (active). For the same molecule, the growth [7] was 0.665% (active), the growth [8] was -44.2% (active) and the growth [9] was -87.5% (active).

Work on `Oc1ccccc1/C=N/N=C/c1c(O)ccc2ccccc12` yielded a growth [1] of 82%, a growth [2] of 90.8% and a growth [3] of 107%. For the same molecule, the growth [4] was 88%, the growth [5] was 66.9% and the growth [6] was 84%. For the same molecule, the growth [7] was 95.6%, the growth [8] was 107% and the growth [9] was 104%.

`CCCCCCCCCCCCCCCCCC1=NCCN1CS(=O)(=O)O` gave a growth [1] of 87.5%, a growth [2] of 87.5% and a growth [3] of 15.5%. The growth [4] was -79.1% (active), the growth [5] was 38.5% and the growth [6] was 84.5%. The growth [7] was -8.05% (active), the growth [8] was 74.5% and the growth [9] was 29.2%.

Work on `O=C1C(=O)c2ccccc2C(O)=C1CCCc1ccc(Oc2ccccc2)cc1` yielded a growth [1] of 75%, a growth [2] of 46.5% and a growth [3] of 62.2%. For the same molecule, the growth [4] was 32.7%, the growth [5] was 54.5% and the growth [6] was 57.9%. The growth [7] was 82.2%, the growth [8] was 37.5% and the growth [9] was 111%.

Molecule `O=C(N/N=C\c1ccc(Cl)cc1)C(=O)N/N=C\c1ccc(Cl)cc1` has a growth [1] of 102%, a growth [2] of 110% and a growth [3] of 92.9%. The growth [4] was 103%, the growth [5] was 92.3% and the growth [6] was 101%. For the same molecule, the growth [7] was 102%, the growth [8] was 91.2% and the growth [9] was 97%.

`Nc1ccc(S(=O)(=O)c2ccc(NO)cc2)cc1` gave a growth [1] of 100%, a growth [2] of 118% and a growth [3] of 116%. For the same molecule, the growth [4] was 111%, the growth [5] was 108% and the growth [6] was 79.4%. The growth [7] was 105%, the growth [8] was 99.1% and the growth [9] was 111%.

`COc1ccc(CN2C(=O)/C(=C\C(=O)c3ccc(OCCN4CCCC4)cc3)c3ccccc32)cc1` was tested, and the growth [1] was 83.8%, the growth [2] was 87.8% and the growth [3] was 97.6%. It also gave a growth [4] of 94.4%, a growth [5] of 54.4% and a growth [6] of 31.9%. The growth [7] was 97.2%, the growth [8] was 85.7% and the growth [9] was 83.9%.

Work on `Oc1ccccc1/C=N/N=C\c1ccccc1Cl` yielded a growth [1] of 88.3%, a growth [2] of 76.8% and a growth [3] of 97.6%. It also gave a growth [4] of 99%, a growth [5] of 77.5% and a growth [6] of 92.3%. For the same molecule, the growth [7] was 101%, the growth [8] was 100% and the growth [9] was 109%.

Work on `Cc1ccc(S(=O)(=O)N/N=C2\CC3CCC2C3)cc1` (stereo not given) yielded a growth [1] of 117%, a growth [2] of 96.8% and a growth [3] of 99.3%. The growth [4] was 107%, the growth [5] was 87.2% and the growth [6] was 96.7%. The growth [7] was 105%, the growth [8] was 100% and the growth [9] was 113%.

Molecule `c1ccc(-c2cn3ccnc3c(-c3ccc4ncn(C5CCCCC5)c4c3)n2)cc1` has a growth [1] of 54.7%, a growth [2] of 66.1% and a growth [3] of 94.8%. For the same molecule, the growth [4] was 62.2%, the growth [5] was 46.3% and the growth [6] was 41.9%. It also gave a growth [7] of 66.7%, a growth [8] of 63.2% and a growth [9] of 79.3%.

Molecule `COc1ccc(/C=C2\SC(=O)N(Cc3cc(=O)oc4ccc(OC)cc34)C2=O)cc1` has a growth [1] of 71.6%, a growth [2] of 67.9% and a growth [3] of 84.9%. The growth [4] was 94.1%, the growth [5] was 86% and the growth [6] was 77.9%. For the same molecule, the growth [7] was 96.4%, the growth [8] was 83.9% and the growth [9] was 111%.

For `COc1ccc(C2C3(C#N)C(N)=NC(=C(C#N)C#N)C23C#N)cc1OC` (stereo not given), the growth [1] was 104%, the growth [2] was 109% and the growth [3] was 111%. For the same molecule, the growth [4] was 119%, the growth [5] was 76.8% and the growth [6] was 107%. It also gave a growth [7] of 107%, a growth [8] of 99.5% and a growth [9] of 123%.

Molecule `CC(C)OC(=O)Nn1cnc2ccccc21` has a growth [1] of 98.4%, a growth [2] of 106% and a growth [3] of 122%. The growth [4] was 114%, the growth [5] was 95.6% and the growth [6] was 103%. It also gave a growth [7] of 117%, a growth [8] of 96.7% and a growth [9] of 130%.

In the case of `CCN(CC)CCCNc1c2ccc(Cl)cc2nc2ccc(OC)cc12`, the growth [1] is reported as -34.9% (active), the growth [2] is reported as -6.37% (active) and the growth [3] is reported as -18.9% (active). The growth [4] was 1.68% (active), the growth [5] was -27.8% (active) and the growth [6] was -52% (active). For the same molecule, the growth [7] was -32.4% (active), the growth [8] was 9.99% (active) and the growth [9] was -72.3% (active).

For `Cc1c(Cc2ccccc2)c(=O)oc2c(C)c(OCC(=O)n3nc(C#N)cc3N)ccc12`, the growth [1] was 96.5%, the growth [2] was 96.2% and the growth [3] was 93.6%. The growth [4] was 106%, the growth [5] was 89.1% and the growth [6] was 79.4%. For the same molecule, the growth [7] was 106%, the growth [8] was 97% and the growth [9] was 107%.

For `Nc1cc2c(cc1Br)[nH]c(=O)c1ccccc12`, the growth [1] was 54.4%, the growth [2] was 54.8% and the growth [3] was 83.8%. It also gave a growth [4] of 38.4%, a growth [5] of 35% and a growth [6] of 43%. The growth [7] was 29.3%, the growth [8] was 58.6% and the growth [9] was 68.1%.

`O=C(Nc1ccc(Cl)cn1)C1(c2ccccc2)CCCCC1` showed a growth [1] of 114%, a growth [2] of 103% and a growth [3] of 119%. For the same molecule, the growth [4] was 102%, the growth [5] was 60.7% and the growth [6] was 140%. It also gave a growth [7] of 110%, a growth [8] of 97.5% and a growth [9] of 103%.

With `COc1cc2c(cc1OC)C(Cc1cc(OC)c(OC)cc1[N+](=O)[O-])=NCC2` the growth [1] was 67.5%, the growth [2] was 88.7% and the growth [3] was 94.9%. For the same molecule, the growth [4] was 64.8%, the growth [5] was 48.5% and the growth [6] was 82.6%. It also gave a growth [7] of 90%, a growth [8] of 87.6% and a growth [9] of 94.9%.

Work on `Nc1ccc(S(=O)(=O)Nc2cc(F)cc(F)c2)cc1` yielded a growth [1] of 111%, a growth [2] of 104% and a growth [3] of 114%. It also gave a growth [4] of 110%, a growth [5] of 99.9% and a growth [6] of 94.9%. It also gave a growth [7] of 119%, a growth [8] of 99.7% and a growth [9] of 112%.

With `COc1ccc(/C=C/C(=O)/C=C/c2cc3ccccc3[nH]c2=O)cc1` the growth [1] was 70.4%, the growth [2] was 90.9% and the growth [3] was 109%. It also gave a growth [4] of 92.7%, a growth [5] of 89.8% and a growth [6] of 48.8%. The growth [7] was 51.3%, the growth [8] was 93.1% and the growth [9] was 55.8%.

In the case of `O=C(NCCNCCO)c1cc([N+](=O)[O-])cc([N+](=O)[O-])c1O`, the growth [1] is reported as 103%, the growth [2] is reported as 97.7% and the growth [3] is reported as 103%. It also gave a growth [4] of 104%, a growth [5] of 93.9% and a growth [6] of 91.9%. For the same molecule, the growth [7] was 100%, the growth [8] was 104% and the growth [9] was 110%.

`CCCCCCCCC1OC1CCCCCCCC(=O)O` (stereo not given) gave a growth [1] of 100%, a growth [2] of 92% and a growth [3] of 102%. The growth [4] was 99.1%, the growth [5] was 87.8% and the growth [6] was 97.7%. It also gave a growth [7] of 91.9%, a growth [8] of 100% and a growth [9] of 105%.

Work on `CCOC(=O)C1=C(c2ccccc2)NC(=O)NC1CN1C(=O)c2ccccc2C1=O` (stereo not given) yielded a growth [1] of 93.9%, a growth [2] of 105% and a growth [3] of 118%. For the same molecule, the growth [4] was 105%, the growth [5] was 72.9% and the growth [6] was 108%. The growth [7] was 127%, the growth [8] was 102% and the growth [9] was 116%.

With `CCC(CCCN1C(=O)c2ccccc2C1=O)Nc1cc(OC)cc2cccnc12` (stereo not given) the growth [1] was 97.6%, the growth [2] was 107% and the growth [3] was 116%. The growth [4] was 112%, the growth [5] was 72.4% and the growth [6] was 103%. It also gave a growth [7] of 106%, a growth [8] of 103% and a growth [9] of 119%.

Work on `O=C(CN1C(=O)NC(c2ccccc2)(c2ccccc2)C1=O)c1ccc(N2CCCC2)cc1` yielded a growth [1] of 72.2%, a growth [2] of 90.7% and a growth [3] of 97.4%. For the same molecule, the growth [4] was 103%, the growth [5] was 73.8% and the growth [6] was 64.5%. For the same molecule, the growth [7] was 77.2%, the growth [8] was 99.6% and the growth [9] was 103%.

`CC(C)OC(=O)c1ccc2n1CCCc1cnc(Nc3ccccc3)nc1-2` showed a growth [1] of 67%, a growth [2] of 84.4% and a growth [3] of 116%. The growth [4] was 86.6%, the growth [5] was 75.6% and the growth [6] was 63.3%. For the same molecule, the growth [7] was 74.4%, the growth [8] was 83.3% and the growth [9] was 86%.

Molecule `O=C(O)/C(Br)=C/c1c[nH]c2ccc(Br)cc12` has a growth [1] of 99.6%, a growth [2] of 108% and a growth [3] of 116%. For the same molecule, the growth [4] was 122%, the growth [5] was 174% and the growth [6] was 110%. It also gave a growth [7] of 117%, a growth [8] of 101% and a growth [9] of 156%.

Molecule `CCOC(=O)c1ccc2n1CCCc1cnc(NC(C)=O)nc1-2` has a growth [1] of 112%, a growth [2] of 82.4% and a growth [3] of 110%. For the same molecule, the growth [4] was 112%, the growth [5] was 82.2% and the growth [6] was 97%. The growth [7] was 109%, the growth [8] was 99.4% and the growth [9] was 122%.

`CCOc1ccccc1/C=N\N=C(N/N=C/c1ccccc1OCC)N/N=C/c1ccccc1OCC` gave a growth [1] of 18.8%, a growth [2] of 20.3% and a growth [3] of 11.3%. The growth [4] was 1.36% (active), the growth [5] was -21.1% (active) and the growth [6] was 1.5% (active). For the same molecule, the growth [7] was 9.6% (active), the growth [8] was 22.9% and the growth [9] was -38.9% (active).
